From article PMC8384837, “Expanding the binding specificity for RNA recognition by a PUF domain”
Positions count from the first letter of the chain named.

Tests used:
Assay in all cases: yeast three-hybrid, YBZ-1, SC-Leu-His + 0.5 mM 3-AT, 4 days
Details in all cases: tags: N-Gal4 AD-HA kept; label: inside an RPR1-promoter hybrid RNA with tandem MS2 sites; ssRNA
PUM1 PUF domain R1-NWG = PUM1 PUF domain R1-NWG (Homo sapiens, UniProt Q14671 828-1176, S863N;R864W;Q867G)
Procedure, shortened: (§1)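 The interaction score is the log change in how often each variant appears, from input to selection. Frequencies came from PCR-amplified, Illumina-sequenced repeat regions of Pumilio-1 PUF domain libraries grown in strain YBZ-1 (LexA–MS2 coat fusion, HIS3 reporter) alongside matching RNA elements. Input plates were SC-Leu and selection plates were SC-Leu-His + 0.5 mM 3-AT, each for four days, and the log2 calculation used a pseudocount of 1 where a variant was absent.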

PUM1 PUF domain R6-MYG = biological target: T1, PUM1 PUF domain R6-MYG (Homo sapiens, UniProt Q14671 828-1176, N1043M;Q1047G)
T1 sequence: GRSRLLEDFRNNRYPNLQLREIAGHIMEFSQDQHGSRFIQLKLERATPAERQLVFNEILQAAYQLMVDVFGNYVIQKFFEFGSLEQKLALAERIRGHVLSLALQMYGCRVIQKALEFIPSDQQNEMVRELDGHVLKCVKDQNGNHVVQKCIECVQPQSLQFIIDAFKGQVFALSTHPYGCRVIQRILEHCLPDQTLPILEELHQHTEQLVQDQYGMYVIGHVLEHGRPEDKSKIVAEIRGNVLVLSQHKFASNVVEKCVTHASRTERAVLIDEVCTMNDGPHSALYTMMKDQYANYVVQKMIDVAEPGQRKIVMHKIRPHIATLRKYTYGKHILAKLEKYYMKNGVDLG
Procedure, shortened: as §1

PUM1 PUF domain R8-KFR = PUM1 PUF domain R8-KFR (Homo sapiens, UniProt Q14671 828-1176, N1122K;Y1123F;Q1126R)
Procedure, shortened: as §1

PUM1 PUF domain R3-ASY = PUM1 PUF domain R3-ASY (Homo sapiens, UniProt Q14671 828-1176, C935A;R936S;Q939Y)
Procedure, shortened: as §1

PUM1 PUF domain R6-RWS = biological target: T2, PUM1 PUF domain R6-RWS (Homo sapiens, UniProt Q14671 828-1176, N1043R;Y1044W;Q1047S)
T2 sequence: T1 sequence with M216R, Y217W, G220S
Procedure, shortened: as §1

PUM1 PUF domain R4-VNT = PUM1 PUF domain R4-VNT (Homo sapiens, UniProt Q14671 828-1176, N971V;H972N;Q975T)
Chain of PUM1 PUF domain R4-VNT (Q14671 828-1176 N971V/H972N/Q975T): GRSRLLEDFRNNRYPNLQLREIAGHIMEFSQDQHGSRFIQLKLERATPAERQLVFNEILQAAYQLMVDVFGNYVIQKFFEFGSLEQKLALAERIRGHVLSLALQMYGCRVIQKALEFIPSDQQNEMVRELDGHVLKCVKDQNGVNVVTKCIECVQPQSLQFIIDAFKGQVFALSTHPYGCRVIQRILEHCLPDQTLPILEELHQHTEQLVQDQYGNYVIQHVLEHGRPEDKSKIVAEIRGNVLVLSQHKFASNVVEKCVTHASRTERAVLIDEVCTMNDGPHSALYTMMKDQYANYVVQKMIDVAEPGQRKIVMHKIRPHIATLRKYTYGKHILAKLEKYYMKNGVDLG
Procedure, shortened: as §1

PUM1 PUF domain R5-RNI = PUM1 PUF domain R5-RNI (Homo sapiens, UniProt Q14671 828-1176, C1007R;R1008N;Q1011I)
Procedure, shortened: as §1

PUM1 PUF domain R2-EWS = PUM1 PUF domain R2-EWS (Homo sapiens, UniProt Q14671 828-1176, N899E;Y900W;Q903S)
Procedure, shortened: as §1

PUM1 PUF domain R7-GCG = PUM1 PUF domain R7-GCG (Homo sapiens, UniProt Q14671 828-1176, S1079G;N1080C;E1083G)
Chain of PUM1 PUF domain R7-GCG (Q14671 828-1176 S1079G/N1080C/E1083G): as the sequence (Q14671 828-1176 N971V/H972N/Q975T) above, with V144N, N145H, T148Q, S252G, N253C, E256G counted along it
Procedure, shortened: as §1

In the case of “GGCUAGAACUAGUGGAUCCCCCGGCGCCCGGCGGCUCGAGCCCGGGUAAGUGUAAAUUGUCUGCAUGCCGCCGGGCGCCAUGCCUGCAGGUCGACUCUAGAAAACAUG”, the binding signal (PUM1 PUF domain R1-NWG) is reported as 5.42 log2 enrichment (interaction score).
“GGCUAGAACUAGUGGAUCCCCCGGCGCCCGGCGGCUCGAGCCCGGGUAAGUGUAAAUAGUCUGCAUGCCGCCGGGCGCCAUGCCUGCAGGUCGACUCUAGAAAACAUG” was tested, and the binding signal (PUM1 PUF domain R6-MYG) was 4.1 log2 enrichment (interaction score), the binding signal (PUM1 PUF domain R8-KFR) was 6.77 log2 enrichment (interaction score) and the binding signal (PUM1 PUF domain R3-ASY) was 2.58 log2 enrichment (interaction score). For the same sequence, the binding signal (PUM1 PUF domain R6-RWS) was 6.05 log2 enrichment (interaction score).
With “GGCUAGAACUAGUGGAUCCCCCGGCGCCCGGCGGCUCGAGCCCGGGUAAGUGUAUAUAGUCUGCAUGCCGCCGGGCGCCAUGCCUGCAGGUCGACUCUAGAAAACAUG” the binding signal (PUM1 PUF domain R4-VNT) was 2.54 log2 enrichment (interaction score).
With “GGCUAGAACUAGUGGAUCCCCCGGCGCCCGGCGGCUCGAGCCCGGGUAAGUGUACAUAGUCUGCAUGCCGCCGGGCGCCAUGCCUGCAGGUCGACUCUAGAAAACAUG” the binding signal (PUM1 PUF domain R4-VNT) was 0.69 log2 enrichment (interaction score).
“GGCUAGAACUAGUGGAUCCCCCGGCGCCCGGCGGCUCGAGCCCGGGUAAGUGUCAAUAGUCUGCAUGCCGCCGGGCGCCAUGCCUGCAGGUCGACUCUAGAAAACAUG” was tested, and the binding signal (PUM1 PUF domain R5-RNI) was 3.78 log2 enrichment (interaction score).
“GGCUAGAACUAGUGGAUCCCCCGGCGCCCGGCGGCUCGAGCCCGGGUAAGUGUAAAGAGUCUGCAUGCCGCCGGGCGCCAUGCCUGCAGGUCGACUCUAGAAAACAUG” was tested, and the binding signal (PUM1 PUF domain R2-EWS) was 4.8 log2 enrichment (interaction score).
In the case of “GGCUAGAACUAGUGGAUCCCCCGGCGCCCGGCGGCUCGAGCCCGGGUAAGUGUAAAAAGUCUGCAUGCCGCCGGGCGCCAUGCCUGCAGGUCGACUCUAGAAAACAUG”, the binding signal (PUM1 PUF domain R2-EWS) is reported as 6.34 log2 enrichment (interaction score).
For “GGCUAGAACUAGUGGAUCCCCCGGCGCCCGGCGGCUCGAGCCCGGGUAAGUUUAAAUAGUCUGCAUGCCGCCGGGCGCCAUGCCUGCAGGUCGACUCUAGAAAACAUG”, the binding signal (PUM1 PUF domain R7-GCG) was 3.64 log2 enrichment (interaction score).
